Results from the supplement of paper PMC11732987, “Enantioselective OTUD7B fragment discovery through chemoproteomics screening and high-throughput optimisation” (Communications Chemistry, 2025).

Columns and labels:
Assay in all cases: log2 ratio of Biotin-Ahx-Ub-VS probe labelling (fragment/DMSO); higher = less target engagement (more negative = stronger competition), active = hit call of the paper (q ≤ 0.05, log2 ratio ≤ -1)
Details in all cases: compound concentration: 200 uM; treatment time: 3 h
USP42 = biological target: T1, USP42 (UniProt Q9H9J4)
T1 sequence (whole entry): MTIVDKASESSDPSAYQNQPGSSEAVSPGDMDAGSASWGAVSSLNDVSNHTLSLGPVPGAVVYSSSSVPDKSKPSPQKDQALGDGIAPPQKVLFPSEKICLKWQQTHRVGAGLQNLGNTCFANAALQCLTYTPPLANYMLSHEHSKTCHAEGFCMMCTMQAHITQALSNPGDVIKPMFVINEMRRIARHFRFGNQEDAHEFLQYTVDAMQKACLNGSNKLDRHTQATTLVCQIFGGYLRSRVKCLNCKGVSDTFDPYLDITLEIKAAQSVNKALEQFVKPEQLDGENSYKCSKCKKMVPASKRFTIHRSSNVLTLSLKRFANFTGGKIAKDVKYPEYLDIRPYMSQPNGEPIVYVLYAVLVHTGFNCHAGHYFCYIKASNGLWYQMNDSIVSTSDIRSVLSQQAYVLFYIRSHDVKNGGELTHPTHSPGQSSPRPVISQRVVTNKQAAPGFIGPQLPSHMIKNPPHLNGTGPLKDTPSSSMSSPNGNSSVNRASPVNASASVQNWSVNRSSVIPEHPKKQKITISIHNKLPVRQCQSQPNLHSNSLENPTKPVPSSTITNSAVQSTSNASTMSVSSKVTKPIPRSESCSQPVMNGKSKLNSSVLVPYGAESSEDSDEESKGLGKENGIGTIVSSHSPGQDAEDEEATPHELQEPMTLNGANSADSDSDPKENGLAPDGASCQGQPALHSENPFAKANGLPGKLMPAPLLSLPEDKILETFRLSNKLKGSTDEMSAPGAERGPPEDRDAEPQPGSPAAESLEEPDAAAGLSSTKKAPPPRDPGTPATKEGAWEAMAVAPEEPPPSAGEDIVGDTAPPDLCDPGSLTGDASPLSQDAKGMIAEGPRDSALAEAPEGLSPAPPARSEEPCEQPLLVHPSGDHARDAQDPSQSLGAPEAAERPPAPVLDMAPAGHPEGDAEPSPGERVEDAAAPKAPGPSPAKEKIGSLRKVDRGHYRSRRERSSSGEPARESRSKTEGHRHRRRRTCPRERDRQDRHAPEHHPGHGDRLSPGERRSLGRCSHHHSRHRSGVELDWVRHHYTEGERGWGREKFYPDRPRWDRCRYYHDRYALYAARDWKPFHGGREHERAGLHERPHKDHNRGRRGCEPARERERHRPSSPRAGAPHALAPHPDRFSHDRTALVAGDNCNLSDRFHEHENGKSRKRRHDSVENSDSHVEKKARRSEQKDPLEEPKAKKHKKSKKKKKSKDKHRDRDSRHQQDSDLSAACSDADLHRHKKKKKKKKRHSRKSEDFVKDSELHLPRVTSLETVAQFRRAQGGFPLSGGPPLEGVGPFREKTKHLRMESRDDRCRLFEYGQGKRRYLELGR
Method in brief: (§1)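 Triplicate samples of HEK293T lysate, 495 µg each, received fragment at 200 µM or vehicle for 3 h, followed by Biotin-Ahx-Ub-VS (0.5 µM final) for 1 h. After NeutrAvidin enrichment of labelled DUBs and LysC/trypsin digestion, peptides were run by diaPASEF LC-MS/MS. The values are average log2 fragment/vehicle ratios from global-median-normalised Spectronaut label-free quantities, tested by unpaired t-test on proteins having ≥2 unique peptides.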

USP46 = USP46 (UniProt P62068)
Method in brief: as §1

USP47 = biological target: T2, USP47 (UniProt Q96K76)
T2 sequence (whole entry): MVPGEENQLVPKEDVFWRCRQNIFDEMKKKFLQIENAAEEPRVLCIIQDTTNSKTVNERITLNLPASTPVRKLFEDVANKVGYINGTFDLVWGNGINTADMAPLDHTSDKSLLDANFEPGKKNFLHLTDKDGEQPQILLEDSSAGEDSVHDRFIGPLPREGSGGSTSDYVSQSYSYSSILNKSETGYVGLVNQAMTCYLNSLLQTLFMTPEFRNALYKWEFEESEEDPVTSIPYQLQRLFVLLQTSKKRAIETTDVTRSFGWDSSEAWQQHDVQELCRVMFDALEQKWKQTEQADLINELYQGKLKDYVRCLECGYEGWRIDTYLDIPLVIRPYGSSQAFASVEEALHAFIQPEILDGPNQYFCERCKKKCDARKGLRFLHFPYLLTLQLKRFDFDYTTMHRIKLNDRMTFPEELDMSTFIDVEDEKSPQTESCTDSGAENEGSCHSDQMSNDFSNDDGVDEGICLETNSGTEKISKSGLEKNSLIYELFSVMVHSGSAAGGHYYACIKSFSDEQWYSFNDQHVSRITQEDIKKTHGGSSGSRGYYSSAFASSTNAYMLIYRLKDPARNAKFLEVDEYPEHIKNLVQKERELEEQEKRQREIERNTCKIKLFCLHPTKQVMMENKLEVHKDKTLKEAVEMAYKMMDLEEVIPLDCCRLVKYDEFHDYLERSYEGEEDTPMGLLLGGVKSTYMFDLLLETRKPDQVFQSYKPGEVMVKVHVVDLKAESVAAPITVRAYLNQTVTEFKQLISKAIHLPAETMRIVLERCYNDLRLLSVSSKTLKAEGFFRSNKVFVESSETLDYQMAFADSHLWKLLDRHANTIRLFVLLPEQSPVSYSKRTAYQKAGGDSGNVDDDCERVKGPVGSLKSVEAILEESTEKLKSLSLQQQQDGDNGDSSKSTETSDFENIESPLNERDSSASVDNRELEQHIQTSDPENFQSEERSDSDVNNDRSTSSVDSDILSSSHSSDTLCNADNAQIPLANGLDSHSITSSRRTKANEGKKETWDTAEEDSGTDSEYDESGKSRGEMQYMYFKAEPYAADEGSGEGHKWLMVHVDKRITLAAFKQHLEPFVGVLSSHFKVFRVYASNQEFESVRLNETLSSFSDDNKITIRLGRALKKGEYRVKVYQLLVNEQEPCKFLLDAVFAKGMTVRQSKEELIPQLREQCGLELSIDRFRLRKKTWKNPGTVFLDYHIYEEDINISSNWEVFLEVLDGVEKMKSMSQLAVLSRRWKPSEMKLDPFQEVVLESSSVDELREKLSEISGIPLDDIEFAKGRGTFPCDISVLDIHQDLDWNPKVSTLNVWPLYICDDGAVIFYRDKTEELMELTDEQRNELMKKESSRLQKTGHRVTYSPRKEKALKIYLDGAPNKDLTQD
Method in brief: as §1

USP48 = biological target: T3, USP48 (UniProt Q86UV5)
T3 sequence (whole entry): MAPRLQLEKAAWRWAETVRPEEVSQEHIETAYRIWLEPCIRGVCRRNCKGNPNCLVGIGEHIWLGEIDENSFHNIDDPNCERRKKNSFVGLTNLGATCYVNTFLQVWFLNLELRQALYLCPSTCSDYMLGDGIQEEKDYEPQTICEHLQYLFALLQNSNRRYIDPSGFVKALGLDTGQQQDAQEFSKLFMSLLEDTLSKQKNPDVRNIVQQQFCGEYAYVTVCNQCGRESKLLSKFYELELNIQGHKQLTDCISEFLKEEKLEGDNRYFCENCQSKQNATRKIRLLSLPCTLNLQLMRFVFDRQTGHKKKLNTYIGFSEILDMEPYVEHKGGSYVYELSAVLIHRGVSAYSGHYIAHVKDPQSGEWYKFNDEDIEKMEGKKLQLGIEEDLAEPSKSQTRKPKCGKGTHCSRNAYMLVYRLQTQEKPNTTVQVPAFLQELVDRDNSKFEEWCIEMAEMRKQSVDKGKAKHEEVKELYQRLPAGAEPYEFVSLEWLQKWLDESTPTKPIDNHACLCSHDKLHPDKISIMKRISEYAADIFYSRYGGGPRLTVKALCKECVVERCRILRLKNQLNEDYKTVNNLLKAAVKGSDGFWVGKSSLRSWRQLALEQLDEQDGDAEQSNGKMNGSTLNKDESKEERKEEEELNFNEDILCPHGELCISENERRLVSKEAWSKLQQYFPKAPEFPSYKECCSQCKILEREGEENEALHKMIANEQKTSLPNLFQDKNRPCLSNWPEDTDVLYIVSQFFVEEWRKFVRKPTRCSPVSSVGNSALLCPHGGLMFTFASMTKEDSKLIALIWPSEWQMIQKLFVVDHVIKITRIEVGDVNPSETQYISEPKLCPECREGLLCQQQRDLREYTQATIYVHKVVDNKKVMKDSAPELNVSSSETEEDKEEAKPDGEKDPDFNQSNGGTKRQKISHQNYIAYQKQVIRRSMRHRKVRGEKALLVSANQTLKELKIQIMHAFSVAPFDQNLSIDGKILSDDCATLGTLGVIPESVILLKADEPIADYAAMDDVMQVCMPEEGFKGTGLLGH
Method in brief: as §1

USP5 = biological target: T4, USP5 (UniProt P45974)
T4 sequence (whole entry): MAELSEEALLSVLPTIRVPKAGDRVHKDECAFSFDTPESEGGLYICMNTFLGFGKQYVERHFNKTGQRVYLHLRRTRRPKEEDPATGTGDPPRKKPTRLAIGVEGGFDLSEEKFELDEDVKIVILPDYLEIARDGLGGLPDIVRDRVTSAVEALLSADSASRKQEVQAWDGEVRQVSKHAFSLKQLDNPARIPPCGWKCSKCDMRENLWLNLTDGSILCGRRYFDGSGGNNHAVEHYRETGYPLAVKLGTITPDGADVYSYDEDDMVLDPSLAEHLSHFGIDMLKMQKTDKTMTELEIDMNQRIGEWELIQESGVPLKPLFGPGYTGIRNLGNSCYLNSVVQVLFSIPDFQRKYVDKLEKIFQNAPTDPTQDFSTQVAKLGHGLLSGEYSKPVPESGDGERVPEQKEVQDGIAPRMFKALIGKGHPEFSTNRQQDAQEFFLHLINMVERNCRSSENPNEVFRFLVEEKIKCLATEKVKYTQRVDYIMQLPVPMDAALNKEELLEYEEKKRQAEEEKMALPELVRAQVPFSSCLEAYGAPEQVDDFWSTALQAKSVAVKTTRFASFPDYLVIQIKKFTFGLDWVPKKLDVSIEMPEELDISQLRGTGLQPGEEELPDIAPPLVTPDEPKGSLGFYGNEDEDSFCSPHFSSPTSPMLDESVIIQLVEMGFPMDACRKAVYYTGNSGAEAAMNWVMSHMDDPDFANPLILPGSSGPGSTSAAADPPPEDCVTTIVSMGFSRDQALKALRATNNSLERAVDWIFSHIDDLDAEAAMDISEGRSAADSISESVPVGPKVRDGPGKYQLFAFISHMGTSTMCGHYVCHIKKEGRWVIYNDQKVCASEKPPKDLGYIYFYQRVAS
Method in brief: as §1

USP54 = USP54 (UniProt Q70EL1)
Method in brief: as §1

USP7 = USP7 (UniProt Q93009)
Method in brief: as §1

USP8 = biological target: T5, USP8 (UniProt P40818)
T5 sequence (whole entry): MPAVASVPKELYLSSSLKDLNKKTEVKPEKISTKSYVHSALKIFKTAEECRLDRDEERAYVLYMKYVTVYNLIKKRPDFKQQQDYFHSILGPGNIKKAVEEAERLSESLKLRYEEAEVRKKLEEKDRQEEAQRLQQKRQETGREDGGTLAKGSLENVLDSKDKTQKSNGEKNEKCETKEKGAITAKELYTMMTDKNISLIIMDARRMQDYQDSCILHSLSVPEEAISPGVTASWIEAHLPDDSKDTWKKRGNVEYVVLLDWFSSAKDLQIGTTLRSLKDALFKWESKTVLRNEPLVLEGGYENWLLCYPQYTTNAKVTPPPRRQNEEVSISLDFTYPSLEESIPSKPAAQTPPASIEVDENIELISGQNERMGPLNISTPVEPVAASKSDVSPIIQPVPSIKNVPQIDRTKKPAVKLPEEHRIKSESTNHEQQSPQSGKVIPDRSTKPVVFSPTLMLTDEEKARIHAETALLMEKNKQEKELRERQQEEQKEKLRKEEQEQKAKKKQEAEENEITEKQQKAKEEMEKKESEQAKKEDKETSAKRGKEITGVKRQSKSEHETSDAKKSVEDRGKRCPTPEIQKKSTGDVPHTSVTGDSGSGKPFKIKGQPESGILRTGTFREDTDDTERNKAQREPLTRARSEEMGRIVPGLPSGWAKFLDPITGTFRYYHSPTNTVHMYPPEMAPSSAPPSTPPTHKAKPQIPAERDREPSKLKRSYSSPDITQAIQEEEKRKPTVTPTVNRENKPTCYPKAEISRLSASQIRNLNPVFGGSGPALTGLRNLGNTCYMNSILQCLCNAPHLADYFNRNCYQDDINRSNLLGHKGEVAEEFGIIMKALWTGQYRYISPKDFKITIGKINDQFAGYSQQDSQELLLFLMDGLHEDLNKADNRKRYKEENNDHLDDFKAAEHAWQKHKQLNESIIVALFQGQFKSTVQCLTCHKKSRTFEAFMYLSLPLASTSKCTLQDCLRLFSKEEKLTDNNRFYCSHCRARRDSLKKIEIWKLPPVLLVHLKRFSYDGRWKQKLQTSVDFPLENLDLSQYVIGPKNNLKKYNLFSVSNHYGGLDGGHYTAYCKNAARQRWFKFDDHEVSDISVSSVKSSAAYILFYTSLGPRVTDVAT
Method in brief: as §1

USP9X = USP9X (UniProt Q93008)
Method in brief: as §1

UniProt O00487 = biological target: UniProt O00487
Method in brief: as §1

Measured: log2 ratio of Biotin-Ahx-Ub-VS probe labelling

Sequence of USP7 (Q93009 whole entry, looked up): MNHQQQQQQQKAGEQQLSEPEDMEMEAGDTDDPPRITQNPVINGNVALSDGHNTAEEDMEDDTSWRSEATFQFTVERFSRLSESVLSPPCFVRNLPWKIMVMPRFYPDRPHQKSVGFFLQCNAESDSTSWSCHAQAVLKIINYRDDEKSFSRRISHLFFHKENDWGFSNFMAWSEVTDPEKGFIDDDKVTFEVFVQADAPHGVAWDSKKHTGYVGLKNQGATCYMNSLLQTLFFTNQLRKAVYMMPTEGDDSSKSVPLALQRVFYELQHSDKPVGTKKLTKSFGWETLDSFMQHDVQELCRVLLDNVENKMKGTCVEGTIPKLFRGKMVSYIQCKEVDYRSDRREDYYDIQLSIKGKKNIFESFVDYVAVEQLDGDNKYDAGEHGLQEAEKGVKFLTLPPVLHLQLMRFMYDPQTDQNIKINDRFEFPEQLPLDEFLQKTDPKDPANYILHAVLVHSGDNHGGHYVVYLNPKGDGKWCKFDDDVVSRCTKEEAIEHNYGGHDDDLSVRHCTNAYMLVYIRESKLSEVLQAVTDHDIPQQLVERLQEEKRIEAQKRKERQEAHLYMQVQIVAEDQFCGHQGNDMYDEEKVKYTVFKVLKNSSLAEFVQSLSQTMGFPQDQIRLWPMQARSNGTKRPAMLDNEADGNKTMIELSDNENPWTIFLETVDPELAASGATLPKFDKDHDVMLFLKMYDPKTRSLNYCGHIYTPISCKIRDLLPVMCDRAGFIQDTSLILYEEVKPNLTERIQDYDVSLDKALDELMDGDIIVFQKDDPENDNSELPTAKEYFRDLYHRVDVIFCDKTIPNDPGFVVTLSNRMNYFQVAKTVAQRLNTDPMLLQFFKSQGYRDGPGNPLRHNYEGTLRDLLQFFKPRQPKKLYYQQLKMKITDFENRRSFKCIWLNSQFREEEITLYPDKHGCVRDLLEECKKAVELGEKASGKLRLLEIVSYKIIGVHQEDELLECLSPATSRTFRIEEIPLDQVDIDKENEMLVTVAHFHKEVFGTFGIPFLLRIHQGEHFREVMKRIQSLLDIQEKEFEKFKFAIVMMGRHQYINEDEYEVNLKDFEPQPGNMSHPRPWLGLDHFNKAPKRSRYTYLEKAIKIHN
Sequence of UniProt O00487 (O00487 whole entry): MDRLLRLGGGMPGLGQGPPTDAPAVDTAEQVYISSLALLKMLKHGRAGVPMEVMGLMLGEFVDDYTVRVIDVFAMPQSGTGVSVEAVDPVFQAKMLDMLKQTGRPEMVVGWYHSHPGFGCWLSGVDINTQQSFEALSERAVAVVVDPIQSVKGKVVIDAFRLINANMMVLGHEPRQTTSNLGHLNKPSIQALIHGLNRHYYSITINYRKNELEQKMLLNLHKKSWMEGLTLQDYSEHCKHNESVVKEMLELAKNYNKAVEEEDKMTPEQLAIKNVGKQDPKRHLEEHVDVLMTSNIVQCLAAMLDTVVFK
Sequence of USP54 (Q70EL1 whole entry): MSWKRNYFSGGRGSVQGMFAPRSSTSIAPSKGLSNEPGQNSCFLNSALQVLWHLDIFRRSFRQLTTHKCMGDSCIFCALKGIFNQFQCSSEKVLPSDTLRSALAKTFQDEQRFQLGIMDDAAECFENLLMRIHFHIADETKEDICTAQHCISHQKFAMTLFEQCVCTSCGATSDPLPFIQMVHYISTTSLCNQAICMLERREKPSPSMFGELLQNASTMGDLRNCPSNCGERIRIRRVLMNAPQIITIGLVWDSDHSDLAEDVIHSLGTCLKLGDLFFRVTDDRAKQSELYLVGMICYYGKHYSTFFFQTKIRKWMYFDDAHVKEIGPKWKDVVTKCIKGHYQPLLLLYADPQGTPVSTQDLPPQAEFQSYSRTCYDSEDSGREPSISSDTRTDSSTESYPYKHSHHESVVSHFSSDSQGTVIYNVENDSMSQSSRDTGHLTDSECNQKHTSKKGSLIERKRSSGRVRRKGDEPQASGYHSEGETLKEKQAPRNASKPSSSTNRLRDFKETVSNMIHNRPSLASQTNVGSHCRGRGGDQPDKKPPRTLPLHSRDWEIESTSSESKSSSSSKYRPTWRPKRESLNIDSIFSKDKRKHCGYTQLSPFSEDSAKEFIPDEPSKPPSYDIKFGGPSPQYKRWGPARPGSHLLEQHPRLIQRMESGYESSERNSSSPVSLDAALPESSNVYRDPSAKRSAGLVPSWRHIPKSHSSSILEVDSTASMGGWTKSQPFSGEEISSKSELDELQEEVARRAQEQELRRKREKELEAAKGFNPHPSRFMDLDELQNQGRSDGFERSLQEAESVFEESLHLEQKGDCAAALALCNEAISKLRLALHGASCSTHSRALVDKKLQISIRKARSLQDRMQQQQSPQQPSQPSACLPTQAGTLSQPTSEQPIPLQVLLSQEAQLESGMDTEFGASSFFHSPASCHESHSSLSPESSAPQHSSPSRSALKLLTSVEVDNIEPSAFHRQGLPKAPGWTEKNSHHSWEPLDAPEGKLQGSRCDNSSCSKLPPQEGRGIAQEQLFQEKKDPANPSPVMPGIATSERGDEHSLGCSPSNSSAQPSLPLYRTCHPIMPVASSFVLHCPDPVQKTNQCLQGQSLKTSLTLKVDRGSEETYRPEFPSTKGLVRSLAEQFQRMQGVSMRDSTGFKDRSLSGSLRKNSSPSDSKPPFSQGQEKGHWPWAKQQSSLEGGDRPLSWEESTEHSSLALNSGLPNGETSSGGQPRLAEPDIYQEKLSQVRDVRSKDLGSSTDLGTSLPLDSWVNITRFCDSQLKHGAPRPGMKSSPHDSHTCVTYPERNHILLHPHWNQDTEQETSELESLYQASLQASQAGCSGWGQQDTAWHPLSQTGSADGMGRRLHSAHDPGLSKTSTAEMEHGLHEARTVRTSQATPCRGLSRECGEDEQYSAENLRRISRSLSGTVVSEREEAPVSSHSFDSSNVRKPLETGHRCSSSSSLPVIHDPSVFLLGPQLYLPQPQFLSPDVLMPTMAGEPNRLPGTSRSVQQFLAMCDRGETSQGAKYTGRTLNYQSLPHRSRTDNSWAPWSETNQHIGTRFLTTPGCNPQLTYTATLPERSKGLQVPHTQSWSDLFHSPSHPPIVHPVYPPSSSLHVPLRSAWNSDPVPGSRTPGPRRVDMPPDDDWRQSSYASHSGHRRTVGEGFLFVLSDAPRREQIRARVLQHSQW
Sequence of USP46 (P62068 whole entry): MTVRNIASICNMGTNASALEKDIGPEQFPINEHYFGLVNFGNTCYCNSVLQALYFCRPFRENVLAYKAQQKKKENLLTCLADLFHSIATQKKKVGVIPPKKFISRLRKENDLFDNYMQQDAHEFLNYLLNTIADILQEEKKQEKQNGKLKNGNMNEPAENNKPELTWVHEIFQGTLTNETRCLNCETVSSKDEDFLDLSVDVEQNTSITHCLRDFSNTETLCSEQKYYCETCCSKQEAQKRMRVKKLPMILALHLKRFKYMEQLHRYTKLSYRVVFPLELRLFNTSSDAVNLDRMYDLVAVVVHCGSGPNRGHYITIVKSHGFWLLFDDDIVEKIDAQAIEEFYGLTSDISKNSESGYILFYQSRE

Cc1nc(CNC(=O)CCl)c2ccccn12.Cl
inactive: USP42 0.298 | USP46 0.0871 | USP47 -0.0462 | USP48 0.164 | USP5 0.133 | USP54 -0.0547 | USP7 -0.157 | USP8 -0.312 | USP9X -0.222 | UniProt O00487 0.0442
